Compound activity deposited in PubChem BioAssay by National Center for Advancing Translational Sciences (NCATS).
HPGD block = blocks human HPGD enzyme activity | purified HPGD, NADH fluorescence kinetic, PGE2 substrate | Potency, µM, hits mostly inhibitors | 4.3% of 150,000 active; active = well fitted inhibition curve with a large enough effect, not every such curve was filed as active; inconclusive = small, poorly fitted or top-dose-only effect, or another doubt; inactive = no such curve, though single readings can be large or run the other way
Target sequence (P15428 whole entry, looked up): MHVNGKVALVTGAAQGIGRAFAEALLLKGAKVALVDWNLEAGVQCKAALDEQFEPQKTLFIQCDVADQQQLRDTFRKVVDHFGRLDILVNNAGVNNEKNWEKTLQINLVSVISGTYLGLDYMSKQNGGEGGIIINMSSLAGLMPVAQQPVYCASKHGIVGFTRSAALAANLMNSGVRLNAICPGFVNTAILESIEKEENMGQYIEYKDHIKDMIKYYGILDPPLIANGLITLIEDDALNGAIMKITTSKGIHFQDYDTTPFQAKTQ
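20 nM HPGD preincubated 15 min at room temperature with compound in 50 mM Tris-HCl pH 8, 0.01% Tween 20. Started with 1 mM NAD+ and 30 uM prostaglandin E2; NADH fluorescence (360/450 nm) read 5 times over 30-s intervals, last minus first.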
ALDH1A1 inh = ALDH1A1 (human) enzyme inhibition; P00352; Purified ALDH1A1, NADH fluorescence, propionaldehyde substrate; Potency, µM (highest dose often 75.3 µM), hits mostly inhibitors; 7.3% of 220,000 active; AID 1030; active = well fitted inhibition curve with a large enough effect, not every such curve was filed as active; inconclusive = small, poorly fitted or top-dose-only effect, or another doubt; inactive = no such curve, though single readings can be large or run the other way
IMPase Li inh = IMPase inhibition in cells with lithium potentiation; CHO-M1 cells, IP1 TR-FRET (IP-One), carbachol + lithium; Potency, µM (highest dose often 59.4 µM), actives largely listed as inhibitors; 0.35% of 210,000 active;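 note: IP1 builds up when IMPase is blocked and the TR-FRET signal falls; nearly all actives have a fitted effect of over 50% in size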
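Readout is a homogeneous TR-FRET IP1 immunoassay (Ex 320, Em 665 and 620), where raised cytosolic IP1 lowers signal. Cells were CHO-M1 treated 30 min at 37C with test compounds plus a little lithium; AC50 values came from Hill-equation fitting.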
LMNA splice mod = LMNA splicing modulation | HeLa LMNA splicing GFP/RFP minigene ratio, 48 h | Potency, µM (series often up to 46.1 µM), most hits filed as inhibitors | 0.01% of 200,000 active | AID 1487; active = well fitted inhibition curve with a large enough effect in the signal ratio, with a control signal flat, not every such curve was filed as active; inconclusive = small, poorly fitted or top-dose-only effect, or effect the other way, or a change in a side signal; the % refers to the signal ratio
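S3 HeLa stable clones carrying a lamin A-EGFP splicing minigene plus DsRed2 were seeded at 600 cells/well in Opti-MEM with 2% FBS, pin-dosed and incubated 48 h at 37°C. Acumen cytometry (488 nm) gave the GFP/RFP total-intensity ratio.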
KinaseGlo FLuc = Kinase-Glo luciferase inhibition (counter-screen) | Q27757 | Kinase-Glo luciferase, ATP luminescence, 8 min | Potency, µM (highest dose often 38.3 µM), hits mostly inhibitors | 0.28% of 200,000 active | AID 1379; note: nearly all actives have a fitted effect of over 60% in size
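Compound is pinned into ATP-containing buffer (10 uM ATP, imidazole pH 7.2, 7 mM MgCl2). Kinase-Glo luciferase reagent is then added. Light output is recorded following an 8-min room-temperature incubation.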
Numbers stand for hits; . = inactive; ? = inconclusive; / = not tested or not shown; ! = not active in a repeat; [ ] = dose if it differs, or a comment. Most compounds without a hit are left out; they make up all but 9% or so of the library. Unless noted, calls come from the whole dose curve; as a rule, active = well fitted curve in the direction sought with a large enough effect; inconclusive = small, poorly fitted or top-dose-only effect, or another doubt; inactive = no such curve, though single readings can be large; an effect the other way counts as inactive or inconclusive.

SMILES	HPGD block	ALDH1A1 inh	IMPase Li inh	LMNA splice mod	KinaseGlo FLuc
COCCCNS(=O)(=O)c1ccc(OC)c(Cl)c1Cl	.	10µM	.	.	.
O=C(CSc1ccc(-c2ccccn2)nn1)N1CCc2ccccc21	/	18µM	.	?	.
COc1ccc(C2c3sc(=O)[nH]c3SC3C4CCC(C4)C23)cc1OC (stereo not given)	.	?	.	.	.
COc1cccc(OC)c1C(=O)NC(=S)NNC(=O)[C@H]1C[C@@H]1c1ccccc1	/	.	/	/	/
CCOC(=O)c1c(NC(=O)c2cc(CC(C)C)on2)sc(C(C)=O)c1C	?	?	.	.	.
S=C(c1ccc(-c2ccccc2Cl)o1)N1CCCCC1	28.2µM	?	.	?	.
CC1(C)CC(=O)C(C=Nc2ccc3cn[nH]c3c2)=C(O)C1	.	14.1µM	.	.	.
O=C(Cn1cnc2c(nnn2Cc2ccc(F)cc2)c1=O)NCc1ccc(F)cc1	/	.	.	?	.
O=c1c2c3nc4ccccc4nc3n(/N=C/c3ccco3)c2ncn1CCC1=CCCCC1	.	25.1µM	.	.	.
COc1ccc(C2N=C(N)Nc3nc4ccccc4n32)cc1 (stereo not given)	/	/	/	.	/
CC(=O)c1cccc(NC(=S)NCc2ccco2)c1	/	.	.	.	.
CCc1nnc(NC(=O)c2ccc3ccccc3n2)s1	/	17.8µM	.	/	?
O=C(Sc1ccccc1)c1cccc(Cn2cc(C(F)(F)F)ccc2=O)c1	/	.	/	/	/
O=S(=O)(c1ccc2ccccc2c1)N1CCN(C2Cc3ccccc3C2)CC1	.	28µM	.	.	.
CCOC(=O)C1CNc2cc(S(=O)(=O)CC)ccc2O1 (stereo not given)	/	.	.	.[9.22 µM]	.
COc1ccc(Nc2nnc(SCC(=O)Nc3ccc4[nH]c(=O)[nH]c4c3)s2)cc1	/	16µM	.	/	/
COc1cccc(C(=O)Nc2cccc(-c3nc4ncccc4o3)c2C)c1	.	?	.	.	.
CCC(C)C(NC(=O)c1ccc(Cl)cc1Cl)C(=O)O (stereo not given)	.	.	.	.	.
CCC1CCCCN1CCCNC(=O)c1ccc(N2CCOCC2)c(NS(=O)(=O)c2ccc(OC)cc2)c1 (stereo not given)	/	?	.	/	.
O=C(NC1=C(NC2CCS(=O)(=O)C2)C(=O)c2ccccc2C1=O)c1ccccc1 (stereo not given)	/	20µM	.	/	.
COc1ccc(-n2c(Cc3cccn3C)nnc2SCC(=O)Nc2ccccc2F)cc1	.	16µM	.	.	.
CCC(C)NC(=O)CSc1nc2ccccc2c(=O)n1-c1c(C)n(C)n(-c2ccccc2)c1=O (stereo not given)	/	.	.	?	.
O=C(/C=C/c1cccc(Cl)c1)NCCc1ccccc1	8.91µM	?	.	.	.
Cc1ccc[n+](CC(=O)Nc2c(Cl)cc(Cl)cc2Cl)c1	/	.	.	.	.
COc1cc(/C=C2\SC(=N)N(c3ccc4c(c3)OCO4)C2=O)cc(OC)c1O	4µM	.	.	.	.
SMILES	HPGD block	ALDH1A1 inh	IMPase Li inh	LMNA splice mod	KinaseGlo FLuc
CCC(=O)/C=C1\Sc2ccc(OC)cc2N1CC	28µM	?	.	.	.
O=C(O)/C=C/C(=O)NCCc1ccccc1	/	.	.	/	.
COc1cc(NS(=O)(=O)c2ccc(NC(=O)/C(=C\c3ccccc3OC)NC(=O)c3ccccc3)cc2)nc(OC)n1	.	.	.	.	.
CCCOC(=O)c1ccc(O)cc1	.	10µM!	.	?	/
Cc1nnc(NC(=O)CSc2nc(C(C)C)nc3ccccc23)s1	.	.	7.9µM	.	.
Cc1nc([N+](=O)[O-])c(Br)n1CC(=O)c1cccc([N+](=O)[O-])c1	/	25µM	.	.[9.22 µM]	.
N#CCCN(CC#Cc1ccccc1)OCc1ccccc1	/	.[13.5 µM]	/	/	/
O=C(O/N=C\c1ccc(N2CCOCC2)c([N+](=O)[O-])c1)c1ccccc1Cl	.	1.6µM	.	.	.
CC(C)(C)CC(C)(C)NC(=S)Nc1ccc(S(=O)(=O)N2CCOCC2)cc1	.	?	.	?	.
Cc1cc(NC(=O)CSc2nc(C(C)C)nc3ccccc23)no1	.	?	13µM	.	.
COc1ccc(NC(=S)N/N=C/c2cccn2Cc2ccc(F)cc2)cc1	/	40µM	.	.	.
CC(Oc1ccc(C(=O)c2ccccc2)cc1)C(=O)Nc1ccc(S(N)(=O)=O)cc1 (stereo not given)	?	10µM	.	?	.
Oc1ccc(/C=N/NC(=S)N/N=C/c2ccc(O)cc2)cc1	/	.	.	/	4.47µM
CCOc1ccc(CC(=O)C2=C(N3CCOCC3)CC(C)(C)CC2=O)cc1OCC	/	40µM	.	.	.
COc1cc2c(cc1OC)C(c1ccc(-c3cc(Cl)ccc3Cl)o1)=NCC2	16µM	?	.	?	.
Clc1ncc(CN2CCN(c3ccccc3)CC2)s1	/	.	.	?	.
CC(=O)Nc1cccc(NC(=O)CSc2nc(C)c(C)c(C)c2C#N)c1	?	10µM	.	.	.
CCOCCCNC(=O)C(c1ccccc1)N(Cc1ccc2c(c1)OCO2)C(=O)c1ccccc1O (stereo not given)	/	10µM	.	/	/
c1ccc2c(c1)OCC(c1nnc3n1-c1ccccc1SC3)O2 (stereo not given)	13µM	?	.	.	.
CCOc1cccc(C(=O)Nc2cccc(-c3nc4ncccc4o3)c2C)c1	?	18µM	.	.	.
CCOc1ccc(-c2ccc(SCC)nn2)cc1	/	.	.	.	?
CC1(C)CC(=O)C2=C(C1)OC(N)=C(C#N)C2c1ccc[nH]1 (stereo not given)	/	.	.	/	.
CCOc1ccc2nc(SC3CC(=O)N(c4ccc(C)cc4)C3=O)sc2c1 (stereo not given)	.	2.2µM	.	.	.
CN(C)CCNC(=O)c1ccc(-c2nn(C)c(=O)c3ccccc23)cc1	20µM	.	.	.	.
COC(=O)c1ccccc1NC(=S)NC(=O)c1ccc2ccccc2c1	.	?	.	.	.
SMILES	HPGD block	ALDH1A1 inh	IMPase Li inh	LMNA splice mod	KinaseGlo FLuc
COc1ccc(/C=C2\SC(=S)NC2=O)cc1OS(=O)(=O)c1ccc(NC(C)=O)cc1	/	0.708µM	.	/	.
CC(C)(C)OC(=O)N1CCC(c2c(C(=O)N3CCOCC3)cnn2-c2cccc(F)c2)CC1	/	/	/	.	/
Cn1c(N2CCOCC2)nc2c1c(=O)n(Cc1ccc(Cl)c(Cl)c1)c(=O)n2C	.	.	.	?	.
CCCOc1ccc(N2C(=O)CC(SCc3nc4ccccc4[nH]3)C2=O)cc1 (stereo not given)	/	16µM	.	?	.
COc1ccc(Cn2nnnc2C(c2ccc(N(C)C)cc2)N2CCC(C)CC2)cc1 (stereo not given)	.	25.1µM	.	.	.
Cc1ccc(C)c(S(=O)(=O)Nc2nc3ccc(S(N)(=O)=O)cc3s2)c1	/	.	.	/	/
N#C/C(=C\c1c(N2CCCCC2)nc2ccccn2c1=O)C(=O)NCc1ccco1	.	28µM	.	.	.
O=C(N/N=C/c1cccs1)c1ccc2c(c1)OCO2	.	.	.	.	.
CN(C(=O)COc1ccc(Cl)cc1Cl)c1nnc(C23CC4CC(CC(C4)C2)C3)s1	.	.	.	.	.
CCOC(=O)N1CCN(C(=O)c2ccc3c(=O)n(CCc4ccccc4)c(=S)[nH]c3c2)CC1	.	.	.	.	.
COc1ccc(CSc2nnnn2-c2ccccc2)cc1	.	11µM	.	?	.
